The campaign covered roughly 320,000 compounds. About 3,300 (1%) were called active.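 How the source made its calls: active means every valid replicate shows activation above 250% relative to neutral control wells; inactive means the rest, any valid replicate at or below 250%.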 Shown is part of a subset that was picked to be rich in actives.

The experiment is described as follows: yeast Mot1-301 growth rescue at high temperature, primary screen, SUMOylation pathway inhibitor project, S. cerevisiae, ATP luminescence, 38.5C (AID 2716).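 Further: OY570 slx delta 5 strain wells were the positive control but not used for scaling.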 The settings on record: S. cerevisiae Mot1-301 growth rescue, at 18.8 µM, active compounds read high, percent above DMSO median, 100 means doubled.
`Cc1ccc(CC2CC(=O)N(c3ccc4c(c3)OCCO4)C2=O)cc1` (centres undefined): the growth rescue is 1800% (active).

Consider `Cc1cc(C)c(S(=O)(=O)NCC2CCC(C(=O)NCc3ccc4c(c3)OCO4)CC2)c(C)c1` (centres undefined), for which the growth rescue is 33.6% (inactive).

Regarding `O=C(Cn1c(=O)sc2ccccc21)Nc1ccc2c(c1)OCCO2`, the growth rescue was 284% (active). Consider `NC(N)=NCCCc1cn(CC(=O)N2CCNCC2)nn1`, for which the growth rescue was 3.99% (inactive).

As to `O=C(CN1CCN(c2ccccn2)CC1)Nc1ccc(Br)cc1`, the growth rescue is 5.41% (inactive). With `CCOC(=O)C1CCN(C(=O)c2cccc(S(=O)(=O)N(CC)c3ccccc3)c2)CC1` the figure was -7.37% (inactive). With `CCOc1ccc(C(C(=O)NCCOC)N(CCOC)C(=O)CCC(=O)Nc2ccccn2)cc1` (centres undefined) the figure was 0.544% (inactive); with `Cc1nc2sc(C(c3ccco3)N3CCOCC3)c(O)n2n1` (centres undefined), 853% (active); with `Cn1c(=O)c2ccccc2n(CC(=O)Nc2ccc3c(c2)OCCO3)c1=O`, 0.839% (inactive). The value for `Cc1ccc(F)c(NC(=O)CCc2ccccc2)c1` was -0.553% (inactive); that for `CCN(CC)c1ccc(NC(=O)C2CCC(CNc3c(N4CCCC4)c(=O)c3=O)CC2)c(C)c1` (centres undefined) was 6.64% (inactive).

As for `Cc1ccc2c(c1)C(O)(CC(=O)c1cccc(-n3cccc3)c1)C(=O)N2` (centres undefined), the growth rescue is -2.84% (inactive). With `Cc1ccc(S(=O)(=O)CCC(=O)OCc2ccccc2)cc1` the figure was -4.25% (inactive); with `S=C(Nc1cccc(Cl)c1)Nc1ccc2c(c1)OCCO2`, -16% (inactive); with `CC(C)Cc1nc(N2CCOCC2)c(C#N)c2c1CCC2`, 469% (active).

As for `Cc1ccc([C@@H]2CC=C(C(=O)O)[C@H](c3cccc(Cl)c3)N2S(=O)(=O)c2ccc(C)cc2)cc1`, the growth rescue was 24.4% (inactive). For `Cc1ccc(CNC(=O)C(=O)c2cn(CC(=O)N3CCOCC3)c3ccccc23)cc1`, the growth rescue was 279% (inactive). The value for `Cc1ccccc1NC(=O)C(C)OC(=O)CCC(=O)N(CC(C)C)c1c(N)n(CC(C)C)c(=O)[nH]c1=O` (centres undefined) was -16.2% (inactive); that for `COc1ccc(F)cc1S(=O)(=O)NCC(c1ccc2c(c1)OCO2)N1CCN(C)CC1` (centres undefined) was 72.2% (inactive). `O=C(CN1C(=O)/C(=C\c2ccc(C(F)(F)F)cc2)Sc2ccccc21)NCc1ccco1`: the growth rescue is 963% (active). The value for `CCOC(=O)c1cc(C(=O)Nc2ccc(S(=O)(=O)Nc3ccc(OC)cc3)cc2)nn1C` was 1.95% (inactive); that for `Cc1ccc(C(=O)N/C(=C\c2ccc(F)cc2)C(=O)NCCN2CCOCC2)cc1` was 49.4% (inactive); that for `Cc1cc(C)cc(NC(=O)C2CCCN(S(=O)(=O)c3ccc4[nH]c(=O)ccc4c3)C2)c1` (centres undefined) was 2800% (active). As to `O=C(O)Cc1ccc(NCc2ccccc2Cl)cc1`, the growth rescue was 67.5% (inactive). On to `COc1ccc(OCCCC(=O)Oc2ccc(OC)cc2)cc1`, for which the growth rescue is -3.53% (inactive). As for `O=C1CCCC2=C1C(c1cccs1)n1nc(SCc3ccccc3)nc1N2` (centres undefined), the growth rescue is 10.5% (inactive). `CCc1noc(C)c1C(=O)Oc1ccc(N(C)S(=O)(=O)c2ccc(C)c(C)c2)cc1`: the growth rescue was -5.53% (inactive).

`O=C(COC(=O)c1ccc(F)cc1)NCCCc1ccccc1`: the growth rescue was -3.97% (inactive). The value for `CCc1nc2ccccc2c(C(=O)OC2CCCCC2=O)c1C` (centres undefined) was 377% (active). With `Nc1c(N(CCCO)C(=O)C2CCCC2)c(=O)[nH]c(=O)n1Cc1ccccc1` the figure was 103% (inactive); with `CC(CCc1ccccc1)NC(=O)COC(=O)c1ccc(F)cc1` (centres undefined), 11.7% (inactive). Consider `Cc1onc(-c2ccccc2Cl)c1C(=O)OCC(=O)c1ccccc1`, for which the growth rescue is -4.82% (inactive). With `O=C(COc1cccc2c1CCNC2=O)NC1CCCCC1` the figure was -3.62% (inactive); with `Cn1c(=O)c2c(ncn2CCc2ccccc2)n(C)c1=O`, 43.8% (inactive); with `CC(C)CCNc1nc(N2CCCC2)c2c(c1C#N)CCN(C)C2`, -30.6% (inactive). Regarding `COc1ccc(OC)c(NC(=O)c2ccc3c(c2)C(=O)N(c2ccc(OC(C)=O)cc2)C3=O)c1`, the growth rescue is -1.05% (inactive). For the molecule `S=C(Nc1ccc(Br)cc1Cl)N1CCC2(CC1)OCCO2`, the growth rescue was 14% (inactive). With `COc1ccc(C(=O)N/N=C2\CCS(=O)(=O)c3ccc(F)cc32)cc1OC` the figure was -16.6% (inactive); with `COc1cc(/C(=C/c2ccccc2)c2ccccc2)c2c(c1)oc1ccccc12`, 1.69% (inactive); with `O=C(CP(=O)(c1ccccc1)c1ccccc1)N1CCOCC1`, 634% (active). Turning to `COc1ccc(/C=C(/CC(=O)Nc2ccc(C)cc2)c2nc3ccccc3s2)cc1`, the growth rescue was 7.28% (inactive). In the case of `COc1ccccc1Nc1nnc(SC(C)C(=O)NC2CC2)s1` (centres undefined), the growth rescue is -11.6% (inactive). The value for `Nc1nc(SCc2cccc(Br)c2)n[nH]1` was 332% (active). Take `Cc1ccc(C)c(S(=O)(=O)Nc2cccc(-n3cnnn3)c2)c1`: the growth rescue was -7.94% (inactive). Take `Cc1ccc(N(C(=O)c2ccc(S(=O)(=O)N(C)C)cc2)C2C=CS(=O)(=O)C2)cc1` (centres undefined): the growth rescue was -4.36% (inactive).

On to `Cn1cncc1C#Cc1c(-c2ccsc2)sc2ccccc12`, for which the growth rescue is 17.7% (inactive). With `Cc1ccc(S(=O)(=O)NC(=O)N2CCCN(Cc3ccc(F)cc3)CC2)cc1` the figure was 290% (inactive). As to `CC12CN(NC(=O)c3ccc(Cl)cc3)C3(C#N)CC1CCC23C` (centres undefined), the growth rescue was 42.1% (inactive). The value for `Cc1cc(C)c2nc(-c3cccnc3)cc(C(=O)Nc3ccc(S(=O)(=O)Nc4onc(C)c4C)cc3)c2c1` was 404% (active); that for `COc1ccc(OC)c(NC(=O)COC(=O)Cc2ccsc2)c1` was 24.6% (inactive); that for `Nc1cc(N)nc(SCc2cccc(F)c2)n1` was 35.9% (inactive).

As for `CCCCC(=O)N/N=C(\C)CC(=O)Nc1cc(Cl)ccc1OC`, the growth rescue is 1520% (active). The value for `CCCC(=O)Nc1nc2ccc(NC(=O)c3c(F)c(F)c(OC)c(F)c3F)cc2s1` was -0.657% (inactive). With `CN(C)CCCN(Cc1cc2cc3c(cc2[nH]c1=O)OCCO3)C(=O)NC1CCCCC1` the figure was 4.3% (inactive); with `Cc1ccc2nc(NC(=O)CSc3nc(=O)n(CCCN(C)C)c4c3CCC4)sc2c1`, -6.26% (inactive); with `O=C(Nc1ccccc1N1CCN(c2ccccc2)CC1)c1cccc(F)c1`, 516% (active). With `COc1ccc(-c2c(C#Cc3ccsc3)c3cc(-c4ccc(CN5CCOCC5)cc4)ccc3n2C)cc1` the figure was -20.4% (inactive); with `CCc1cc(=O)oc2cc(C)cc(OC(C)C(=O)O)c12` (centres undefined), -0.434% (inactive); with `O=C(CSc1nc2[nH]c(=O)[nH]c(=O)c2s1)Nc1cccc(F)c1`, -17.9% (inactive). For `Cc1ccc(OCCC(=O)Nc2ccc(S(=O)(=O)Nc3nccs3)cc2)cc1`, the growth rescue was -18.7% (inactive). With `CN(C)c1nc(=Nc2cccc(Cl)c2)ss1` the figure was 331% (active).

Turning to `Oc1oc(-c2ccccc2Br)nc1/C=N/c1ccccn1`, the growth rescue is 15.4% (inactive). The value for `CC1(c2ccccc2)NC(=O)N(CC(=O)Nc2cc(Cl)ccc2N2CCOCC2)C1=O` (centres undefined) was 268% (inactive); that for `CCOc1ccc(Cn2c(SCCCCC#N)nc3c2c(=O)n(C)c(=O)n3C)cc1OCC` was 395% (active).

Regarding `CCC(C)(C)NC(=O)C(c1cccc(OC)c1OC)N(CC(C)C)C(=O)CCC(=O)Nc1cc(C)on1` (centres undefined), the growth rescue was 13.1% (inactive). Take `COc1cc(/C=N/O)cc(Br)c1OS(=O)(=O)c1ccc(C)cc1`: the growth rescue was 13.1% (inactive). On to `O=C(NC1CCCCC1)c1ccc2c(=O)n(CC3CCCO3)c(=O)[nH]c2c1` (centres undefined), for which the growth rescue was 2310% (active). On to `O=C(NN1C(=O)C2C3C=CC(C3)C2C1=O)c1ccco1` (centres undefined), for which the growth rescue was -6.66% (inactive).

Regarding `COCC(=O)Nc1cc(C(=O)OC)cc(C(=O)OC)c1`, the growth rescue is 10% (inactive).

For the molecule `Cc1ccc(OCC(=O)Oc2ccccc2[N+](=O)[O-])cc1`, the growth rescue was 330% (active). Regarding `CC1CCN(S(=O)(=O)c2ccc3[nH]c(=O)ccc3c2)CC1`, the growth rescue was 14.3% (inactive). As for `CN(NC(=O)c1ccccc1)c1nc2ccccc2nc1C(F)(F)F`, the growth rescue was 29.8% (inactive). The value for `Cc1ccccc1-c1nc(CS(=O)(=O)CC(=O)N2CCc3ccccc3C2)c(C)o1` was -11.2% (inactive). With `Cc1ccc(Cc2nnc(SCC(=O)Nc3ccccc3C)[nH]c2=O)cc1`, the growth rescue is 579% (active).

Consider `Cc1ccc(NC(=O)CCNC(=O)c2ccc([N+](=O)[O-])cc2)cc1S(=O)(=O)N1CCOCC1`, for which the growth rescue is -3.52% (inactive).

As for `O=C(CN1C(=O)/C(=C/c2ccccc2F)Sc2ccccc21)NCc1cccnc1`, the growth rescue is -3.97% (inactive). With `COc1ccccc1N1CCN(/N=C/c2ccc(O)cc2O)CC1` the figure was 115% (inactive); with `COc1cccc(CC(=O)N2CCCC(CCC(=O)N3CCN(c4ccccn4)CC3)C2)c1` (centres undefined), 15% (inactive). Consider `Cc1ccc(-c2cn3cc(C)ccc3n2)cc1`, for which the growth rescue was 297% (active). On to `CCN1CCN(C(C(=O)NC2CCCC2)c2cc3c(cc2[N+](=O)[O-])OCO3)CC1` (centres undefined), for which the growth rescue was -4.81% (inactive). Turning to `COc1ccc(CNCCCO)cc1OC`, the growth rescue was -14.2% (inactive).

`Cn1cc([N+](=O)[O-])c(C(=O)Nc2ccc3c(c2)OCCO3)n1`: the growth rescue is -2.5% (inactive).

For the molecule `O=C(CSCc1ccc(Cl)cc1)N1CCN(Cc2ccc3c(c2)OCO3)CC1`, the growth rescue was 194% (inactive). With `COc1ccccc1CNC(=O)COC(=O)CNS(=O)(=O)c1ccc(NC(C)=O)cc1` the figure was -0.994% (inactive); with `CCOc1ccc(C(C)C)cc1S(=O)(=O)n1nc(C)cc1C`, -14.9% (inactive); with `Cc1cccc(C)c1NC(=O)C(Cl)C(=O)c1ccccc1` (centres undefined), 474% (active).

As for `CCCc1cc(=O)oc2c(C)c(OCC(=O)N3CCC(C(=O)O)CC3)ccc12`, the growth rescue was 10.4% (inactive). The value for `COc1cc(CC(=O)N2CCC(n3nccc3NC(=O)C3CC3)CC2)cc(OC)c1OC` was 7.3% (inactive).

Take `COC(=O)c1ccc(CSc2ccc3nnc(-c4ccccc4)n3n2)o1`: the growth rescue is -8.47% (inactive).

Source of the values: PubChem BioAssay AID2716 (Broad Institute, 2010).
